Data from paper PMC5540273 (PLoS ONE, 2017).

Legend:
Conditions in all cases: concentration: 1 μM, replicates: in singlicate; n = 1
PDGFRB = test system: PDGFRB
PDPK1 = test system: PDPK1
PFTAIRE2 = test system: PFTAIRE2
PFTK1 = test system: T1, PFTK1
T1 construct: gene CDK14

PHKG1 = test system: PHKG1
PHKG2 = test system: PHKG2
PIK3C2B = test system: PIK3C2B
PIK3C2G = test system: PIK3C2G
PIK3CA = test system: PIK3CA
PIK3CB = test system: PIK3CB
PIK3CD = test system: PIK3CD
PIK3CG = test system: PIK3CG
PIK4CB = test system: T2, PIK4CB
T2 construct: gene PI4KB

PIKFYVE = test system: PIKFYVE
PIM1 = test system: PIM1
PIM2 = test system: PIM2
PIM3 = test system: PIM3
PIP5K1A = test system: PIP5K1A
PIP5K1C = test system: PIP5K1C
PIP5K2B = test system: PIP5K2B
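Further: KINOMEscan kinase panel screen.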

Row | SMILES | %Inh (PDGFRB) [%] | %Inh (PDPK1) [%] | %Inh (PFTAIRE2) [%] | %Inh (PFTK1) [%] | %Inh (PHKG1) [%] | %Inh (PHKG2) [%] | %Inh (PIK3C2B) [%] | %Inh (PIK3C2G) [%] | %Inh (PIK3CA) [%] | %Inh (PIK3CB) [%] | %Inh (PIK3CD) [%] | %Inh (PIK3CG) [%] | %Inh (PIK4CB) [%] | %Inh (PIKFYVE) [%] | %Inh (PIM1) [%] | %Inh (PIM2) [%] | %Inh (PIM3) [%] | %Inh (PIP5K1A) [%] | %Inh (PIP5K1C) [%] | %Inh (PIP5K2B) [%]
1 | CSc1ccc(NC2=C(c3ccccc3Cl)C(=O)NC2=O)cc1 [SB-342411] | 31 | 80 | 20 | 25 | 0 | 25 | 0 | 17 | 0 | 3 | 0 | 0 | 0 | 0 | 0 | 0 | 0 | 0 | 33 | 0
2 | Cc1cccc(-c2nc(Nc3ccc4[nH]nnc4c3)c3ccccc3n2)n1 [GW867587] | 0 | 0 | 0 | 0 | 0 | 0 | 0 | 0 | 0 | 0 | 0 | 0 | 0 | 13 | 17 | 0 | 2 | 27 | 0 | 0
3 | OCCOCCn1ccc2ncnc(Nc3ccc(Oc4cccc(Cl)c4)c(Cl)c3)c21 | 0 | 13 | 0 | 10 | 0 | 26 | 0 | 0 | 0 | 0 | 0 | 0 | 0 | 25 | 2 | 0 | 5 | 0 | 34 | 0
4 | COc1ccc(Nc2nccc(N3CCC(NC(=O)Nc4ccc5c(c4)OCO5)C3)n2)cc1 (stereo not drawn) [GSK1379745] | 24 | 27 | 11 | 7 | 0 | 9 | 9 | 0 | 0 | 0 | 5 | 0 | 14 | 14 | 9 | 0 | 0 | 11 | 51 | 40
5 | COC(=O)c1cccc(NC(=O)NCCNc2ccnc(Nc3ccc(F)cc3)n2)c1 [GSK1379883] | 51 | 5 | 9 | 18 | 0 | 0 | 4 | 0 | 9 | 0 | 0 | 8 | 0 | 1 | 0 | 0 | 0 | 34 | 56 | 5
6 | Cc1ccc(O)cc1Nc1cc(C(F)(F)F)nc2ccc(-c3ccncc3)cc12 [GW630823] | 10 | 0 | 34 | 5 | 14 | 5 | 0 | 15 | 1 | 0 | 0 | 0 | 0 | 0 | 4 | 3 | 11 | 0 | 0 | 0
7 | CS(=O)(=O)CCNCc1ccc(-c2ccc3ncnc(Nc4ccc(OCc5ccccc5)c(Cl)c4)c3c2)o1.Cl [GW574783] | 14 | 17 | 0 | 0 | 13 | 0 | 38 | 0 | 0 | 0 | 0 | 0 | 8 | 23 | 0 | 5 | 0 | 32 | 62 | 0
8 | CC(=O)Nc1n[nH]c2ncc(-c3ccccc3)cc12 [SB-548492] | 90 | 0 | 14 | 12 | 2 | 0 | 3 | 23 | 0 | 0 | 0 | 26 | 44 | 0 | 7 | 0 | 14 | 10 | 0 | 8
9 | Cc1cc(N2CCC(NS(=O)(=O)c3ccc(F)cc3)CC2)nc(Nc2cccc(C#N)c2)n1.O=C(O)C(F)(F)F [GSK1653537] | 0 | 15 | 10 | 9 | 17 | 0 | 0 | 6 | 0 | 2 | 0 | 15 | 10 | 0 | 25 | 9 | 0 | 0 | 0 | 6
10 | CCc1nc(-c2cccc(C)c2)c(-c2ccnc(NC(=O)c3ccccc3)c2)s1 | 0 | 0 | 17 | 10 | 0 | 0 | 14 | 49 | 0 | 29 | 44 | 0 | 62 | 1 | 0 | 0 | 0 | 15 | 0 | 64
11 | CC(C)(C)c1ccc(-n2cnc3c(N)ncnc32)cc1 [SKF-97263] | 31 | 5 | 16 | 32 | 0 | 0 | 100 | 12 | 100 | 0 | 28 | 100 | 30 | 0 | 9 | 0 | 0 | 0 | 0 | 2
12 | c1ccc(-c2ccc3c(-c4ccnc(Nc5ccc6c(c5)OCCO6)n4)cnn3n2)cc1 [GW818941] | 4 | 17 | 5 | 19 | 0 | 0 | 0 | 11 | 0 | 0 | 0 | 0 | 0 | 0 | 9 | 0 | 17 | 0 | 0 | 1
13 | Clc1ccc(-c2cc(-c3c[nH]nc3-c3ccccn3)ccn2)cc1 [GW681251] | 62 | 0 | 1 | 0 | 0 | 0 | 0 | 0 | 0 | 0 | 0 | 0 | 4 | 0 | 0 | 30 | 0 | 16 | 79 | 22
14 | Fc1cccc(COc2ccc(Nc3ncnc4nn5ccccc5c34)cc2Cl)c1 [GW689066] | 13 | 0 | 4 | 0 | 2 | 0 | 0 | 0 | 0 | 41 | 0 | 0 | 0 | 0 | 0 | 0 | 0 | 40 | 43 | 7
15 | Cc1ccc(C)c(NC(=O)NCCNc2ccnc(Nc3ccc(F)cc3)n2)c1 [GSK1379878] | 6 | 0 | 10 | 0 | 0 | 0 | 0 | 0 | 0 | 0 | 0 | 0 | 0 | 0 | 0 | 0 | 0 | 41 | 48 | 15
